Test results: the supplement of paper PMC11732987, “Enantioselective OTUD7B fragment discovery through chemoproteomics screening and high-throughput optimisation” (Communications Chemistry, 2025)

What was measured:
Assay in all cases: log2 ratio of Biotin-Ahx-Ub-VS probe labelling (fragment/DMSO); higher = less target engagement (more negative = stronger competition), active = hit call of the paper (q ≤ 0.05, log2 ratio ≤ -1)
Conditions in all cases: compound concentration: 200 uM; treatment time: 3 h
USP34 = USP34 (UniProt Q70CQ2)
USP34, sequence (Q70CQ2 whole entry, the tested form may be a part): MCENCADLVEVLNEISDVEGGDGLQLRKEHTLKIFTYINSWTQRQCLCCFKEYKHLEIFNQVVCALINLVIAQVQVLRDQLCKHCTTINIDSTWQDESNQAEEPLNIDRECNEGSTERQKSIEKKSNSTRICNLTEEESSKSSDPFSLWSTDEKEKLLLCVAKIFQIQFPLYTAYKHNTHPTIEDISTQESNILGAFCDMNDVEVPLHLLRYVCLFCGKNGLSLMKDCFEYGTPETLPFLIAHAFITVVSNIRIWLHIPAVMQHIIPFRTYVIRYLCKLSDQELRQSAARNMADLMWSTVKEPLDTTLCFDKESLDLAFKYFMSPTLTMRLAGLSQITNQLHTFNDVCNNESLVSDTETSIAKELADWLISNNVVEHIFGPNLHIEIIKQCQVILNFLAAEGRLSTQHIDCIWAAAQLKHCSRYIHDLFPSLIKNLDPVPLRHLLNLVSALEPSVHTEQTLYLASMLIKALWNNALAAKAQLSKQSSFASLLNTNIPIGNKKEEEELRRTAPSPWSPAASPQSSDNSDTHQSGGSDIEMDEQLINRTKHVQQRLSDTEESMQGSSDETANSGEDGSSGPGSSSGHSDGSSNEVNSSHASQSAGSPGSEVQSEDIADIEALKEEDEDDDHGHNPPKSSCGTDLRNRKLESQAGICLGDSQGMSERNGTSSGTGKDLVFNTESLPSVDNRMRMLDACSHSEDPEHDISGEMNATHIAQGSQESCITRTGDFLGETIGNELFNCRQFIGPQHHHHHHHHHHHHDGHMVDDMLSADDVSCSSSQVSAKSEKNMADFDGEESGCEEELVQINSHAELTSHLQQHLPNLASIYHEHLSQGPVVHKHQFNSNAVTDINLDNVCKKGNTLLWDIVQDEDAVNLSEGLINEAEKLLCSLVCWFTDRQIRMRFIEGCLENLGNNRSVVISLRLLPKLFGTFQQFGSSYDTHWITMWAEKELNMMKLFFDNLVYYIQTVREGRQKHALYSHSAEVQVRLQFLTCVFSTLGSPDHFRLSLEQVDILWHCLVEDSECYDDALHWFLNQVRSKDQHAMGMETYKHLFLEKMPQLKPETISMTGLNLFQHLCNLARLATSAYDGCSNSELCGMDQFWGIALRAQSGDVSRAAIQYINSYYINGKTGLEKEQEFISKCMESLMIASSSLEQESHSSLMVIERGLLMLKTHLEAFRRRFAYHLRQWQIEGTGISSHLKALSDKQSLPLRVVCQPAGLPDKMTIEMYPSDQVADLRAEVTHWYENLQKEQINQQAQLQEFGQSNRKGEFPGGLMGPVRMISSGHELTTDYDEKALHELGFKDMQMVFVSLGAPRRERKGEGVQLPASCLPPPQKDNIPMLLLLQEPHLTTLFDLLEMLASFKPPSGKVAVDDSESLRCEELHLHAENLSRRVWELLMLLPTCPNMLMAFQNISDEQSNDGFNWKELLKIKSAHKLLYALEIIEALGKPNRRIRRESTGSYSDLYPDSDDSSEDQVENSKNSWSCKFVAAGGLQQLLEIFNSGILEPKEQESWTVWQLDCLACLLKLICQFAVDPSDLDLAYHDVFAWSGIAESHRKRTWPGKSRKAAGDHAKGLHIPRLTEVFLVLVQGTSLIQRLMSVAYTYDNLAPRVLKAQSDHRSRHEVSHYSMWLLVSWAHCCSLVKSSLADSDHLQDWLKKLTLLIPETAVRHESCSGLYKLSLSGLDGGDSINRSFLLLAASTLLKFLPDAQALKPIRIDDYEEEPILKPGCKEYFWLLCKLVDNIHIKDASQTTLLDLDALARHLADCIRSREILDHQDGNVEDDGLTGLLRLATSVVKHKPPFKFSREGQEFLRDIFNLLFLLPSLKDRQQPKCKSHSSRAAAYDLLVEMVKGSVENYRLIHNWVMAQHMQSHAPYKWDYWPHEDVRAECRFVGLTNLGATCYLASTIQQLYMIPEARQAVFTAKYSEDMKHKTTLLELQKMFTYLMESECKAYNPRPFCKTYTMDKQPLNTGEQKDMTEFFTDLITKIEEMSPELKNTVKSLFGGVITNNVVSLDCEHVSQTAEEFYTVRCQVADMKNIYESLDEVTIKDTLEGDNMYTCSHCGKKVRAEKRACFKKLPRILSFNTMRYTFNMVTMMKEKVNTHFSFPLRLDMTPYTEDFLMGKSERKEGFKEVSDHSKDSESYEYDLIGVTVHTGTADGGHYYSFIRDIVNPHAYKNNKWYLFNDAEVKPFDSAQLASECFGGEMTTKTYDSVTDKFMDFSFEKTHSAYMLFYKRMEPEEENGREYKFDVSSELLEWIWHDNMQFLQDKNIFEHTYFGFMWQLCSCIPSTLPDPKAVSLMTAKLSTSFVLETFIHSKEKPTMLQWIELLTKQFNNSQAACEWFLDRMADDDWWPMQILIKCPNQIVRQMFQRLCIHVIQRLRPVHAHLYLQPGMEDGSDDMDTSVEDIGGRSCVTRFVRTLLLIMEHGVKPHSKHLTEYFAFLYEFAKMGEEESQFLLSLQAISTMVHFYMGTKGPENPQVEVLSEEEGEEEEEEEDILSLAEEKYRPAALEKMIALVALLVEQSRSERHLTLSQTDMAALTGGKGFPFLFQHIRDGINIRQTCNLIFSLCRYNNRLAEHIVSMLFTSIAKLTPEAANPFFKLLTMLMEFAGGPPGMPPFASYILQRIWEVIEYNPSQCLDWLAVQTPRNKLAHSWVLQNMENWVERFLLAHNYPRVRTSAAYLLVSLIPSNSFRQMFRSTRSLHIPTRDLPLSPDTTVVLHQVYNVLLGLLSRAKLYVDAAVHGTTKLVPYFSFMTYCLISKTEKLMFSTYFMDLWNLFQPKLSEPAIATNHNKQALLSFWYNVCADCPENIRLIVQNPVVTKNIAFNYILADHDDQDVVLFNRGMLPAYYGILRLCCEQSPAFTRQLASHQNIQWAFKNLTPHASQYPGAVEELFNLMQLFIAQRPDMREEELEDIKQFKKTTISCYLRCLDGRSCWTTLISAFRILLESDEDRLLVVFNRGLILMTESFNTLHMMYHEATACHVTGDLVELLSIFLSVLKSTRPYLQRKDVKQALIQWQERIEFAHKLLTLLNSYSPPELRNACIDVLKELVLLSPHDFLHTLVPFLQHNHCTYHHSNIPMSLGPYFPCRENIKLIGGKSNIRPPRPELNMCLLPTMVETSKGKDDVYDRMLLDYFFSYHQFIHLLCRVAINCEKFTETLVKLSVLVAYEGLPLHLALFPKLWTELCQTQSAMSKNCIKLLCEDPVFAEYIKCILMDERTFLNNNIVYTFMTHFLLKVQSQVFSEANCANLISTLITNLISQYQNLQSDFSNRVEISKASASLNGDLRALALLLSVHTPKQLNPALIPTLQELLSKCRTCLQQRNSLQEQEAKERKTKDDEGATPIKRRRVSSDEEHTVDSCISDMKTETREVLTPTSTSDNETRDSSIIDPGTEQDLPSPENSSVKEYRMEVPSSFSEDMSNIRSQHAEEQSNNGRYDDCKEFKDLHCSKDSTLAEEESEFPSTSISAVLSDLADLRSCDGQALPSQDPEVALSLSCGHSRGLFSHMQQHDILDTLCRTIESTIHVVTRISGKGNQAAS
Summary of the method: (§1)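 Each value is an average log2 ratio of fragment to vehicle, tested by unpaired t-test. The underlying Spectronaut label-free quantities were global-median-normalised, and only proteins with ≥2 unique peptides were included. Triplicate HEK293T lysate samples (495 µg) were exposed to fragment at 200 µM or vehicle for 3 h, then to Biotin-Ahx-Ub-VS at 0.5 µM final for 1 h, before NeutrAvidin enrichment of labelled DUBs, LysC and trypsin digestion, and diaPASEF LC-MS/MS.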

USP36 = target: T1, USP36 (UniProt Q9P275)
T1 sequence (whole entry): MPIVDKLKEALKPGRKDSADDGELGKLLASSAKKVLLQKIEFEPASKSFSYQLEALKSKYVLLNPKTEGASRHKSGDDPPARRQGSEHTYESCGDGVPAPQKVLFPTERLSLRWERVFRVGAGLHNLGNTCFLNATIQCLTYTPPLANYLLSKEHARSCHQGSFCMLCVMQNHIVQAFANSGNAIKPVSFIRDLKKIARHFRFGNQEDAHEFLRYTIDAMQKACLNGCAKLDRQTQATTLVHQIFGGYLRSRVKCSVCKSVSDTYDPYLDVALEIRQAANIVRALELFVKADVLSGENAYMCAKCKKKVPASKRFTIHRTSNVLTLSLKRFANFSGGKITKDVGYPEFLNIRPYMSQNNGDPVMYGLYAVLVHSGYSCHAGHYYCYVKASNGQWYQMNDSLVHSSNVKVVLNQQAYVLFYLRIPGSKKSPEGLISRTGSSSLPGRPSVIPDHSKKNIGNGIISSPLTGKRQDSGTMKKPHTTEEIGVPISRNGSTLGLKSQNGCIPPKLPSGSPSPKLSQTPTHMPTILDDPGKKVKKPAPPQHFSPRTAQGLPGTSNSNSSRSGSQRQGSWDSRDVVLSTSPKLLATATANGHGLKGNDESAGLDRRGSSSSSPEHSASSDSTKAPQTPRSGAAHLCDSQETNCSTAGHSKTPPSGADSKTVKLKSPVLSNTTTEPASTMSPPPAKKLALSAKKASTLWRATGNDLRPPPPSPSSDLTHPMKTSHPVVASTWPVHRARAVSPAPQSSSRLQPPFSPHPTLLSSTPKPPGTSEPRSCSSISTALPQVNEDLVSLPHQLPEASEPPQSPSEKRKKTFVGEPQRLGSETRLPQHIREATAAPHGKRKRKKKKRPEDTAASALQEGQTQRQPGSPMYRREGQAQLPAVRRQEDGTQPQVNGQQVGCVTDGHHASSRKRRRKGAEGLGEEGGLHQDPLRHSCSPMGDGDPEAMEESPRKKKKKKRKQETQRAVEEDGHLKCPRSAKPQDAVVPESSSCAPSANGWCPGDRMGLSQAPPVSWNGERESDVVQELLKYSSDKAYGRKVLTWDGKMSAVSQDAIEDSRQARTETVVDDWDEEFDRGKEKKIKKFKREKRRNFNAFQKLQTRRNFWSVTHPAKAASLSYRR
Summary of the method: as §1

USP38 = target: T2, USP38 (UniProt Q8NB14)
T2 sequence (whole entry): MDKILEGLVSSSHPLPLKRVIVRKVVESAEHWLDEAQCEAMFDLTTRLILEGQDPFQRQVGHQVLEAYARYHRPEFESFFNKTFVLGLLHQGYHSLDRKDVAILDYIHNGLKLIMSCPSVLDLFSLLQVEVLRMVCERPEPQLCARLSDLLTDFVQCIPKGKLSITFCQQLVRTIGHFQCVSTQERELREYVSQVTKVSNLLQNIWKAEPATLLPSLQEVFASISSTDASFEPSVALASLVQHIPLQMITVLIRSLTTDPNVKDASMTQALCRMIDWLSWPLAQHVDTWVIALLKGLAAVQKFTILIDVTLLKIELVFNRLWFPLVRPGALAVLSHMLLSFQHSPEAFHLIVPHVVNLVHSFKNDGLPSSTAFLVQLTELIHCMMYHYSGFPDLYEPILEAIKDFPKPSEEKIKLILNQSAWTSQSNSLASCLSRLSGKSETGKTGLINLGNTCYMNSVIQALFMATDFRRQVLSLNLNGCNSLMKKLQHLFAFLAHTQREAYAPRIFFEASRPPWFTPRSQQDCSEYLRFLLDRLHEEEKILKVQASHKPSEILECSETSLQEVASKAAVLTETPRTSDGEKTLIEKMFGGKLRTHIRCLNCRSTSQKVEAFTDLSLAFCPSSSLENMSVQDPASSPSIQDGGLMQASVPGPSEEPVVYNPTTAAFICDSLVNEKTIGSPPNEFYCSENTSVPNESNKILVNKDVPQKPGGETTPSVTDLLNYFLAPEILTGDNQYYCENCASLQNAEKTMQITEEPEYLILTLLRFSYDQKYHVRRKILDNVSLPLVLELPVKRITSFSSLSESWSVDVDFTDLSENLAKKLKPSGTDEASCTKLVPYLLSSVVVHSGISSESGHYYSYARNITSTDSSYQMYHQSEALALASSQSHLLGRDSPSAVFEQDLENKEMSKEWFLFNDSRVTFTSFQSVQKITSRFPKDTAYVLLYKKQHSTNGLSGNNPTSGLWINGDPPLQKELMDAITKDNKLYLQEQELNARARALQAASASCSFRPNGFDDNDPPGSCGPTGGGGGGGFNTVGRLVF
Summary of the method: as §1

USP39 = target: T3, USP39 (UniProt Q53GS9)
T3 sequence (whole entry): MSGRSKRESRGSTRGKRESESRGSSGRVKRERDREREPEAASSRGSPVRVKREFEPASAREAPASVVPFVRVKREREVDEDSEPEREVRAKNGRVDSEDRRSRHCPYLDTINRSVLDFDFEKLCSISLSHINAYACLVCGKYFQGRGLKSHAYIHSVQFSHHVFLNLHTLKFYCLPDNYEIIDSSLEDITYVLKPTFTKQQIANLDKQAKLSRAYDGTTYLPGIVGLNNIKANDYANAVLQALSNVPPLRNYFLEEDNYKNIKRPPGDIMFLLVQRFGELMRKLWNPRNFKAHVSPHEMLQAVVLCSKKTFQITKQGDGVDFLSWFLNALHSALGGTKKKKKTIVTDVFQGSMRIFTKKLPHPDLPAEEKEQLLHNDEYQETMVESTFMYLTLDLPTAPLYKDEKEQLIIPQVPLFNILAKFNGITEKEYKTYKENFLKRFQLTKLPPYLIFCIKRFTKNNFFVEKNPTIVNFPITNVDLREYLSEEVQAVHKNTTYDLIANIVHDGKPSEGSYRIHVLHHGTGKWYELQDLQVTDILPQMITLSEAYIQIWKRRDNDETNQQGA
Summary of the method: as §1

USP4 = target: T4, USP4 (UniProt Q13107)
T4 sequence (whole entry): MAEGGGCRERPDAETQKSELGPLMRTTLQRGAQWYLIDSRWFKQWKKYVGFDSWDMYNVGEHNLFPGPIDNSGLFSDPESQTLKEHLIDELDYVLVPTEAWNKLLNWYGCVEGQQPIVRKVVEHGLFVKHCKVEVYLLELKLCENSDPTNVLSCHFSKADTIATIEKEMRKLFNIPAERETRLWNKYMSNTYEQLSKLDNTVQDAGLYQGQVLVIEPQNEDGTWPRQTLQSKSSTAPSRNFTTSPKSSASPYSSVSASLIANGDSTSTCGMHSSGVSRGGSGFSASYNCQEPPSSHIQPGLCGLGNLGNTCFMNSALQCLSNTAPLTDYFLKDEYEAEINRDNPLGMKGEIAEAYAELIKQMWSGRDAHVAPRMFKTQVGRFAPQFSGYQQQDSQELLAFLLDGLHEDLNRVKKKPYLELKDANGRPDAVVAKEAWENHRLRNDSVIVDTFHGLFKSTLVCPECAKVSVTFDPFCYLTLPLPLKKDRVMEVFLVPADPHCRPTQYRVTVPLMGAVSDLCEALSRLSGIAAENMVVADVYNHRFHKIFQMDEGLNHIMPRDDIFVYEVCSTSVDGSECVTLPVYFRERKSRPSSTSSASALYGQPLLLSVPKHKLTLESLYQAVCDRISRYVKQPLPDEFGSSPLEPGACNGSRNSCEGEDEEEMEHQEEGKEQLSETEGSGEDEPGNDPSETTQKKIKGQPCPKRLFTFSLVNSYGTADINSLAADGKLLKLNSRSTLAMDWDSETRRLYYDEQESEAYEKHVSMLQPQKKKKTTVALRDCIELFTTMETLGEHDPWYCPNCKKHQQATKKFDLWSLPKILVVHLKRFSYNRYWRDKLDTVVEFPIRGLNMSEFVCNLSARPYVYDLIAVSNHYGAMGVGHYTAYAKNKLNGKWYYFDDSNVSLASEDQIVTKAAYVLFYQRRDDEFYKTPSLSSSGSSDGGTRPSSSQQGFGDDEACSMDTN
Summary of the method: as §1

Measured: log2 ratio of Biotin-Ahx-Ub-VS probe labelling

Cc1ccc(N2CCC(NC(=O)CCl)C2=O)cc1 (stereo not given)
inactive: USP34 0.132 | USP36 -0.156 | USP38 0.0543 | USP39 0.064 | USP4 0.0879
